From PubChem BioAssay
KOR antag MB: antagonists of human kappa opioid receptor OPRK1, Maybridge library. AID 652031. OPRK1 cells, antagonist mode, fluorescence readout. inhibition, % at 9 µM. 0.4% of 16,000 active. P41145; in the data active = inhibition above about 50%
Nox1 inh: inhibitors of human NADPH oxidase 1 (Nox1); Q9Y5S8; inhibition, % at 6.7 µM; HT29 cells, luminol chemiluminescence ROS; AID 1792; 0.81% of 16,000 active
luminol inh ctr: counter-screen for Nox1 inhibitors: inhibitors of luminol chemiluminescence. inhibition, % at 6.7 µM. 0.4% of 16,000 active. HRP/luminol/H2O2 chemiluminescence counterscreen. AID 1823; note: reference of the scale not given here
PME-1 Maybridge: inhibitors of human PME-1 in Maybridge library | Q9Y570 | recombinant PME-1, FP-Rh probe fluorescence polarization | inhibition, % at 9 µM | 0.5% of 16,000 active; in the data active = inhibition above about 30%
* = called active by the depositor. The list is not random: actives were taken first. Their share in the collection is about 2.2%. Cut-off read from the data, not from the text of the source, unless noted: active = inhibition above about 75%; inactive = the rest.

SMILES | KOR antag MB | Nox1 inh | luminol inh ctr | PME-1 Maybridge
O=[N+]([O-])/C=C/c1ccc(OCc2ccccc2)cc1 | 62.2* | -48.4 | 2.7 | -6.8
Cc1c([N+](=O)[O-])cc2c(c1[N+](=O)[O-])C(C)(C)CC2(C)C | 7.5 | -6.1 | 1.4 | -0.5
O=C1C(Cl)=C(Cl)C(=O)c2ccccc21 | 26.2 | 34.0 | 12.8 | 44.7*
CNC(=O)Oc1ccc(-c2nc(CSc3ccc(Cl)cc3)cs2)cc1 | 11.9 | -27.2 | 101.7* | -10.6
N#CC(C#N)=Cc1ccsc1 | 6.0 | -3.6 | -6.7 | 2.4
C=CCOc1ccc(C=C(C#N)C#N)cc1 | 13.1 | -64.2 | 9.8 | -2.7
